Source: PubChem
Sm TGR block: qHTS Assay for the Inhibitors of Schistosoma Mansoni Peroxiredoxins. AID 485364, 2010. Schistosoma mansoni thioredoxin glutathione reductase (TGR), Q962Y6. Potency, µM (top dose mostly 114 µM), for inactives: at the highest dose activity change, negative = inhibition, usual class: inhibitors. purified TGR, DTNB reduction, TNB absorbance 405 nm. 3% of 360,000 active; also: % is scaled to controls: 0 for no effect and ±100 for the full control effect; nearly all actives have a fitted effect of over 60% in size
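First, TGR (20 nM dispensed) and NADPH were mixed with compound. Second, a 15 min room-temperature incubation followed. Third, further NADPH and then DTNB were added to start the reaction. Finally, TNB absorbance was monitored kinetically.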
SARS PLpro yeast: qHTS of Yeast-based Assay for SARS-CoV PLP. 0.19% of 330,000 active. AID 485353, 2010. Potency, µM (top dose mostly 32.9 µM), inactives show at the top dose activity, positive = growth rescue, hits mostly activators. S. cerevisiae expressing SARS-CoV PLpro, growth rescue; calls by dose curve; also: 0% is about no effect; nearly all actives have a fitted effect of over 55% in size
Pf growth 48h: Primary qHTS for delayed death inhibitors of the malarial parasite plastid, 48 hour incubation; P. falciparum luciferase growth in erythrocytes, 48 h; 5.9% of 310,000 active; Potency, µM (series often up to 28.7 µM), without a hit: at the highest dose activity change, negative = inhibition, hits mostly inhibitors; also: % is scaled to controls: 0 for no effect and ±100 for the full control effect
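First compound was added to culture medium, then infected red cells at 0.1% parasitemia and 2% hematocrit (final). After incubation at 37 C under 5% CO2, luciferase detection reagent was dispensed and light output recorded.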
Pf growth 96h: Primary qHTS for delayed death inhibitors of the malarial parasite plastid, 96 hour incubation; 6.9% of 320,000 active; P. falciparum luciferase reporter growth, 96 h; Potency, µM (titrated, usually from 28.7 µM), inactives show at the highest dose activity change, negative = inhibition, actives largely listed as inhibitors; also: % is scaled to controls: 0 for no effect and ±100 for the full control effect
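Infected RBCs, 2% Hct / 0.05% parasitemia final; luciferase-reporter P. falciparum; cpd 96 h, 37 C, 5% CO2; luciferase detection reagent; luminescence.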
Numbers without * were called inactive; u = inconclusive; x = no result given; ! = a repeat was not active; [ ] = another dose, or the depositor's remark. Hits are enriched below; roughly 12% of the tested compounds scored in any of these assays. Unless noted, calls follow the shape of the dose curve; as a rule, active = well fitted curve in the direction sought with a large enough effect; inconclusive = small, poorly fitted or top-dose-only effect, or another doubt; inactive = no such curve, though single readings can be large; an effect the other way counts as inactive or inconclusive. Potency is read from the fitted curve at half-maximal effect.

SMILES | Sm TGR block | SARS PLpro yeast | Pf growth 48h | Pf growth 96h
CC(=O)Nc1ccc(NC(=O)C2CCCCN2S(=O)(=O)c2ccc(C(C)(C)C)cc2)cc1 (stereo not drawn) | -4.4% | -2.5% | u | 15.1%
CC(=O)CSc1nc2c(c(=O)[nH]c(=O)n2C)n1Cc1cccc(Br)c1 | 56.2µM* | 1.5% | -16.2% | 43.8%
O=C1NN(c2ccc(Cl)c(Cl)c2)C(=O)/C1=C/c1cccc(OC(=O)c2cccs2)c1 | 40.8% | -2.4% | 13.4% | x
CC/C(=C\c1oc2cc3ccccc3cc2[n+]1CC)Nc1ccccc1 | 20µM* | -11.3% | u | u
Cc1ccc([C@@H]2C3COCC=C3C(C#N)=C(N)C2(C#N)C#N)o1 (stereo partly drawn) | 35.5µM* | 0.6% | u | u
CC(C)C(NC(=O)c1ccco1)C(=O)NCC(c1ccco1)N1CCCCC1 (stereo not drawn) | 5.9% | -2.3% | u | 2.08µM*
CCC1CCCCN1CCCNC(=O)C1CCN(Cc2nc(-c3ccc(Cl)cc3)oc2C)CC1 (stereo not drawn) | -1.4% | 15.7% | 5.22µM* | -10.8%
Cc1cc(C(=O)CCl)c(C)n1-c1ccon1 | 11.2µM* | u | -15.6% | u
Cc1ccc(C(C(=O)NC2CCCCC2)N(Cc2ccco2)C(=O)Cn2cnc3ccccc32)cc1 (stereo not drawn) | -29.8% | -7.3% | 11.7µM* | -7.8%
COc1ccc(N2C(=O)CSC23C(=O)N(CC(=O)NCCc2ccccc2)c2ccccc23)cc1 (stereo not drawn) | 2.6% | x | x | x
Cc1ccnc(N2CCCC(C(=O)NCc3cccs3)C2)n1 (stereo not drawn) | -2.1% | 6.4% | -8.9% | 9.28µM*
Cc1cc(C)c[n+](C(C)C(=O)c2ccc(-c3ccccc3)cc2)c1 (stereo not drawn) | 4.0% | -28.9% | 1.31µM* | 27.9%
O=C(Nc1cccc(NC(=O)c2cccc(Cl)c2)c1)c1cccnc1 | 0.9% | -2.6% | u | u
Cc1ccc(NC(=O)CSc2nc(=O)n(Cc3ccco3)c3c2CCC3)cc1F | -12.1% | x | x | x
O=[N+]([O-])c1cccnc1-n1cnc2ccccc21 | -30.7% | 3.6% | 11.6% | -26.5%
COc1ccc(-c2cn3nc(N4CCCC(C(=O)NCc5ccccc5Cl)C4)sc3n2)cc1 (stereo not drawn) | 1.2% | x | x | x
CC1(C)S[C@@H]2[C@H](NC(=O)[C@@H](NC(=O)N3CCNC3=O)c3ccccc3)C(=O)N2[C@H]1C(=O)O | x | x | 0.1%[12.8 µM] | -7.6%[12.8 µM]
COCCC(=O)Nc1ccc2c(c1)CN(C(=O)c1ccc(CSC)o1)CC2 | 44.7µM* | -3.8% | u | 13.1µM*
CCOC(=O)[C@H]1[C@H]2COc3ccc(OC)cc3[C@@H]2N2C(=O)c3cc(OC)ccc3NC(=O)[C@@]12C | -34.7% | 2.8% | 10.4µM* | u
CC(C)CC(=O)N1CCN(c2ccc([N+](=O)[O-])cc2Cl)CC1 | 3.8% | -34.9% | 1.1% | 37.8%
COc1cc(C(C2C(=O)CC(C)(C)CC2=O)C2C(=O)CC(C)(C)CC2=O)cc(OC)c1OC | 25.1µM* | 2.7% | -0.3% | 18.4%
CCOC(=O)N1CCN(Cc2ccccc2Cl)CC1 | 0.0% | x | -6.4% | -4.6%[5.75 µM]
Cc1ccc2occ(-c3cc(-c4ccccc4)nc4c3COc3ccccc3-4)c(=O)c2c1 | -2.8% | x | x | x
CC(=O)c1c(C)[nH]c(C(=O)CN2CCN(S(=O)(=O)c3ccccc3[N+](=O)[O-])CC2)c1C | -11.1% | 7.6% | u | 10.4µM*
Cc1cc(C)n(-c2nc(Nc3ccccc3C(F)(F)F)nc(-n3nc(C)cc3C)n2)n1 | -1.9% | -6.5% | 4.15µM* | -107.6%
SMILES | Sm TGR block | SARS PLpro yeast | Pf growth 48h | Pf growth 96h
C=CCn1c(SCC(=O)NC)nc2sc3c(c2c1=O)CCC3 | 9.3% | -6.6% | u | x
COc1cccc(C(=O)Nc2ccccc2N2CCN(C(=O)c3ccccc3)CC2)c1 | x | -4.9% | x | x
CCOC(=O)c1cc[nH]c1CC(=O)NC | -5.8% | -1.0% | 91.6% | 36.7%
Cc1cc(C)c(S(=O)(=O)c2ccccc2C)c(SCC(C)C)n1 | 1.3% | -8.2% | u | 11.7µM*
Clc1ccc(CN2CC[C@H]3C=CCc4cccc(c43)C2)cc1 | -2.4% | -5.8% | 3.7µM* | 1.85µM*
CCN(CC)c1ccc(C=Nc2ccc(N(C)C)cc2)c(O)c1 | -20.3% | -14.5% | u | u
COc1ccc2[nH]c3c(N4CCC(O)(c5cccc(C(F)(F)F)c5)CC4)ncnc3c2c1 | 13.5% | -4.7% | 14.7µM* | 2.33µM*
CCn1c(SCC(=O)c2ccccc2)nc2sc3c(c2c1=O)CCN(C)C3 | 17.8µM* | 0.8% | u | 2.94µM*
O=C(Nc1ccccc1N1CCN(C(=O)c2ccc(Cl)cc2)CC1)c1cc(Br)ccc1Cl | 0.1% | 2.9% | 6.57µM* | 4.65µM*
Cc1ccc(C)c(N2CCN(Cc3csc(C)c3)CC2)c1 | -0.4% | x | x | x
O=C(CC(=O)Nc1cc(Cl)ccc1Cl)Nc1cc(Cl)ccc1Cl | 2.4% | -0.1% | x | u
CCOc1cc2[nH]c(=S)n(Cc3ccc(C(=O)O)cc3)c(=O)c2cc1OCC | -8.2% | 4.8% | 26.1% | 9.28µM*
COc1ccc(-c2oc3cccnc3c2/C=C/c2ccc(OC)c(OC)c2)cc1 | u | 1.5% | u | 11.7µM*
COc1ccc(NC(=O)c2oc3ccccc3c2NC(=O)Cc2cccs2)cc1 | 0.7% | x | x | x
O=[N+]([O-])c1cc(C(F)(F)F)ccc1N1CCCC(O)C1 (stereo not drawn) | 7.1% | 0.3% | 7.7% | 10.5%
CCCCC1(C)Nc2ccccc2-c2nc3ccccc3n21 (stereo not drawn) | 2.4% | -10.2% | 2.08µM* | 1.31µM*
O=C1CSC(c2c(F)cccc2Cl)N1c1cccc(F)c1 (stereo not drawn) | -13.1% | 5.7% | u | 11.7µM*
CC1=CC(c2ccc(Cl)cc2)n2nc(NC(=O)CCCC(=O)O)nc2N1 (stereo not drawn) | 22.4µM* | 1.2% | 18.4% | 3.1%
COc1ccc2[nH]c(C(=O)N3CCC(CO)(Cc4cccc(C(F)(F)F)c4)CC3)c(C)c2c1 | 4.7% | -5.1% | u | u
O=C(Cn1nc(Cl)nc1Cl)c1ccccc1 | 1.1% | -1.8% | -3.7% | -3.4%
CCN(CC)c1ccc(N=Cc2ccc(N(CC)CC)cc2O)cc1 | -29.9% | -2.0% | 1.17µM* | x
O=C(NCc1cccs1)C1CCCN(c2nc3ccccc3o2)C1 (stereo not drawn) | 1.4% | -14.4% | u | 5.22µM*
COC(=O)N1C(=O)[C@@](CC(C)C)(c2ccccc2)N1C(=O)OC | 3.55µM* | 4.2% | 26.9% | 75.4%
O=C(NC(c1ccc(Cl)cc1)c1c(O)ccc2ccccc12)c1ccccc1 (stereo not drawn) | -1.1% | -1.6% | 11.7µM* | 38.0%
COc1ccc(CNC(=O)C2CCN(c3nnc(-n4c(C)ccc4C)s3)CC2)c(OC)c1 | -26.9% | x | x | x
Cc1ccc(C)c(S(=O)(=O)N2CCN(Cc3cc4c(cc3O)OCO4)CC2)c1 | 0.631µM* | 3.6% | u | -23.2%
Cn1c(=O)oc2cc(S(=O)(=O)N3CCC(C(=O)N4CCN(c5ccccc5F)CC4)CC3)ccc21 | -3.3% | x | x | x
CC(NC(=O)CNC(=O)c1ccco1)c1ccccc1 (stereo not drawn) | 1.1% | -3.8% | 16.3% | 16.5%
Cc1ccc(-c2[nH]nc3c2C(c2ccccc2OC(=O)N2CCOCC2)C(C#N)=C(N)O3)cc1 (stereo not drawn) | 2.7% | -4.4% | u | 10.4µM*
